# Screening data from PubChem BioAssay.
# Compounds with a hit are over-represented: about 15% of the library has one in this group of screens.
# HCV inhibitor: blocks hepatitis C virus | hit rate 3.4% among 340,000 | Potency, µM (top dose mostly 41.8 µM), for the others: at the top dose activity change, negative = inhibition, hits mostly inhibitors | Huh7.5.1 HCVcc-Cre infection, luciferase reporter, 44 h; also: potency is read from the fitted curve at half-maximal effect; % is scaled to controls: 0 for no effect and ±100 for the full control effect
#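 Antiviral activity was scored by luciferase reporter output from cells infected with HCVcc-Cre (~0.5 moi) in presence of compound, 44 h infection period, cells seeded 1,000/well 4 h prior.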
# HCMV antiviral: inhibitors of human cytomegalovirus; HFF cells, HCMV-luciferase reporter, 72 h; hits give low values; activity change, negative = inhibition, % at 57.5 µM; hit rate 4.5% among 410,000; in the data active = activity change below about -60%; inconclusive = no clear call, values can overlap the other calls; inactive = above about -39%; also: % is scaled to controls: 0 for no effect and ±100 for the full control effect
#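 Screen run at 2 compound doses on HFFs infected with reporter HCMV, MOI 1 PFU/cell. Luciferase activity from cell lysates at 72 h post infection gave inhibition relative to buffer-only and Salinomycin wells.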
# Sm TGR inh: S. mansoni TGR enzyme inhibition; purified TGR, DTNB reduction, TNB absorbance 405 nm; Potency, µM (highest dose often 114 µM), for the others: at the highest dose activity change, negative = inhibition, usual class: inhibitors; hit rate 3% among 360,000; AID 485364; also: potency is read from the fitted curve at half-maximal effect; % is scaled to controls: 0 for no effect and ±100 for the full control effect; nearly all actives have a fitted effect of over 60% in size
#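 First, TGR (20 nM dispensed) and NADPH were mixed with compound. Second, a 15 min room-temperature incubation followed. Third, further NADPH and then DTNB were added to start the reaction. Finally, TNB absorbance was monitored kinetically.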
# Pf growth 96h: P. falciparum growth inhibition at 96 hours; hit rate 6.9% among 320,000; Potency, µM (titrated, usually from 28.7 µM), for inactives: at the highest dose activity change, negative = inhibition, usual class: inhibitors; P. falciparum luciferase reporter growth, 96 h; AID 504834; also: potency is read from the fitted curve at half-maximal effect; % is scaled to controls: 0 for no effect and ±100 for the full control effect
#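 Compounds incubated with erythrocytes infected by luciferase-expressing P. falciparum (2% hematocrit, 0.05% parasitemia final) for 96 hours, 37 C in 5% CO2. Growth inhibition scored as decreased luciferase luminescence.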
# Pf growth 48h: P. falciparum growth inhibition at 48 hours (one generation) | P. falciparum luciferase growth in erythrocytes, 48 h | Potency, µM (series often up to 28.7 µM), without a hit: at the top dose activity change, negative = inhibition, actives largely listed as inhibitors | hit rate 5.9% among 310,000 | AID 504832; also: potency is read from the fitted curve at half-maximal effect; % is scaled to controls: 0 for no effect and ±100 for the full control effect
#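 Growth was read as firefly luciferase luminescence after a 48 h, 37 C, 5% CO2 exposure of compounds to reporter-bearing P. falciparum cultures (0.1% parasitemia, 2% hematocrit final) in Albumax-supplemented RPMI 1640.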
# SARS PLpro yeast: inhibitors of SARS-CoV papain-like protease in yeast; Potency, µM (series often up to 32.9 µM), for inactives: top-dose activity, positive = growth rescue, hits mostly activators; S. cerevisiae expressing SARS-CoV PLpro, growth rescue; hit rate 0.19% among 330,000; calls by dose curve; also: potency is read from the fitted curve at half-maximal effect; 0% is about no effect; nearly all actives have a fitted effect of over 55% in size
# Active calls of the source: *; ? = inconclusive; · = no result given; [ ] = dose if it differs, or a comment. Unless noted, calls follow the shape of the dose curve; as a rule, active = well fitted curve in the direction sought with a large enough effect; inconclusive = small, poorly fitted or top-dose-only effect, or another doubt; inactive = no such curve, though single readings can be large; an effect the other way counts as inactive or inconclusive.
SMILES,HCV inhibitor,HCMV antiviral,Sm TGR inh,Pf growth 96h,Pf growth 48h,SARS PLpro yeast
CN(C)CCC=C1c2ccccc2CCc2ccccc21,?,?,7.1µM*,?,15µM*,-41%
CCCCC[C@@H](C)N1C[C@H](COCc2ccccc2)Oc2cc(N3CC[C@@H](N(C)C)C3)ccc2S1(=O)=O,·,-102*,·,·,·,·
CN1CCN(C2CCN(c3cccc(Cl)c3)CC2)CC1CCO (stereo unspecified),-6%,2,?,75%,23%,-11%
O=C(NC(=S)NCCCN1CCOCC1)c1cccc2ccccc12,2%,11,-19%,6.6µM*,?,-2%
CC(C)(C)c1ccc(S(=O)(=O)N2CCN(C(=O)C3=COCCO3)CC2)cc1,-4%,17,8%,13µM*,?,-1%
O=C(C(O)c1ccccc1)N1N=C(c2ccccc2)CC1(O)C(F)(F)F (stereo unspecified),6%,-22,7%,13%,43%,-5%
Cc1[nH]c2ccccc2c1/C=N/Nc1ccccc1[N+](=O)[O-],?,0,14%,-36%[5.75 µM],?,-1%
CCOC(=O)c1sc(N2C(=O)C(O)=C(C(=O)c3ccc(C)o3)C2c2ccc(OC)c(OC)c2)nc1C (stereo unspecified),-18%,12,-2%,14%,-20%,1%
CCN(CC)S(=O)(=O)c1ccc(N2CCOCC2)c(NS(=O)(=O)c2ccc(OC)cc2)c1,-16%,-28,3%,?,51%,1%
CC(C)N(C(=O)[C@H]1CC(CC(=O)NCC23CC4CC(CC(C4)C2)C3)C(=O)N2CCc3c([nH]c4ccccc34)[C@]12C)C(C)C (stereo partly specified),3.2µM*,-74*,·,·,·,-1%
COc1ccc(Oc2c(C=O)c3ccccc3n2C)cc1,-21%,-24,0%,-22%,21%,5%
COc1ccc(-c2sc3cc4c(cc3c2C#CC2(N)CCCCC2)OCO4)cc1,22µM*,-4,-21%,?,13µM*,0%
Cc1ccc(NC(=O)CSc2nc(O)cc(=O)n2C)cc1,-4%,-8,28%,-1%,-4%,-1%
Cc1nonc1CN(C)C(=O)CC1C(=O)NCCN1Cc1c(F)cccc1Cl (stereo unspecified),3%,-10,5%,0%,17%,-1%
CCn1nc(C(=O)OCC(=O)c2c[nH]c3ccccc23)c2ccccc2c1=O,-8%,113,1%,7.4µM*,4.7µM*,2%
Fc1cccc(CSc2nc3ncccc3[nH]2)c1,-19%,60,18%,12µM*,?,-14%
Cc1cccc(NC(=O)c2ccc([N+](=O)[O-])o2)c1C,?,-14,6%,-11%,15%,-3%
CS(=O)(=O)Nc1cccc2[nH]ncc12,-2%,-25,-1%,14%,0%,0%
Cn1c(=O)oc2cc(S(=O)(=O)Nc3ccccc3)ccc21,11%,-39,8%,28%,47%,0%
O=c1c(O)cccc2cc(O)c(O)c(O)c12,25%,-27,8.9µM*,?,9%,-1%
CC1CCCC(C)N1C(=O)Cn1c(SCC(=O)Nc2ccc3c(c2)OCO3)nc2ccccc21 (stereo unspecified),-15%,?,0%,13µM*,?,2%
CCN1C/C(=C/c2ccc(OC)c(O)c2)C(=O)/C(=C/c2ccc(OC)c(O)c2)C1,?,-103*,-1%,1.7µM*,2.6µM*,-3%
Cc1cc(OCC(=O)Nc2cc(C)nn2-c2ccccn2)c2c3c(c(=O)oc2c1)CCC3,·,·,0%,147%,6%,0%
CN(C)CC/C=C1/c2ccccc2COc2ccccc21,·,·,20µM*,·,·,0%
O=C(Nc1cccc(-c2cn3ccccc3n2)c1)c1cnccn1,7%,82,-1%,14%,94%,2%
COc1ccc(/C=C/C(=O)NCC(=O)N2CCC(N(C)CCN3CCOCC3)CC2)cc1OC,14%,-16,-10%,31%,-1%,-3%
